“And” between values parts separate entries of the source, which are not always exact repeats. Equal entries are not always repeated. Records with an inconclusive call do not appear. The source made the active and inactive calls. The call rests on the fitted dose curve; in most records, active means well fitted cell-killing curve with a large enough effect in the repeat runs; inconclusive means weak or mixed curves, or effect the other way; inactive means flat fitted curve, though single readings scatter.
On the % scale 0 is the no-effect control and ±100 the full control effect; potency means the concentration at half of the fitted maximal effect.

The nature of this experiment: qHTS RealTime-Glo MT Cell Viability Assay in HEK293 cells - 40 hour (AID 1224874). Further: nearly all actives have a fitted effect of over 50% in size. The conditions noted are these: RealTime-Glo luminescence; max response: stronger effect = lower value. In short, it runs like this:
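Measured as luminescence from the same continuously cultured HEK293 wells at successive time points (0, 8, 16, 24, 32, 40 h) after compound addition. Reagent present from seeding; dosing at 5 h; incubation 37 C.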
(qHTS replaces the single test concentration by a dilution series.)
As for `[F][Sn]([c]1ccccc1)([c]1ccccc1)[c]1ccccc1`, the Potency is 0.436 µM (active).

`CC(=O)[O-].CC(=O)[O-].O.O.[Zn+2]`: the max response is -2.4% (inactive). As to `CO/N=C(\C(=O)OC)c1ccccc1CO/N=C(\C)c1cccc(C(F)(F)F)c1`, the Potency is 6.16 µM (active). Turning to `CNC(=O)/C=C(\C)OP(=O)(OC)OC`, the max response was 6.16% (inactive).

For `Nc1nc(N)c(N)c(N)n1`, the max response was 10.2% (inactive). Regarding `Nc1ccccc1-c1ccccc1`, the max response was -12.7% (inactive). As to `CCC(C)Nc1c([N+](=O)[O-])cc(C(C)(C)C)cc1[N+](=O)[O-]` (stereo unspecified), the max response was -8.53% (inactive). Still for that read-out and setting: to `O=C(N[C@H]1N=C(c2ccccc2F)c2cccc3c2N(CC3)C1=O)c1cc2ccccc2[nH]1` belongs -4.67% (inactive).

With `c1ccc2nc(N3CCNCC3)ccc2c1`, the max response was -17.1% (inactive). With `C[C@H]1[C@H](c2ccc(Cl)cc2)SC(=O)N1C(=O)NC1CCCCC1`, the Potency is 43.6 µM (active).

Consider `Clc1ccc(C(c2ccc(Cl)cc2)C(Cl)Cl)cc1`, for which the Potency is 49.8 µM (active) and 43.6 µM (active).

`CC1=C2C[C@H]3[C@@H](CC=C4C[C@@H](O)CC[C@@]43C)[C@@H]2CC[C@]12O[C@@H]1C[C@H](C)CN[C@H]1[C@H]2C`: the Potency is 16.9 µM (active). For the compound `Cc1c([N+](=O)[O-])c(C)c([N+](=O)[O-])c(C(C)(C)C)c1[N+](=O)[O-]`, the max response is -20% (inactive). `CCC(OC(C)=O)C(CC(C)NC)(c1ccccc1)c1ccccc1` (stereo unspecified): the Potency was 49.4 µM (active). With `CCC(C)c1cccc(C(C)CC)c1O` (stereo unspecified), the max response is -7.36% (inactive). Still for that read-out and setting: to `CC1CN1` (stereo unspecified) belongs 6.11% (inactive).

For the origin of these results see PubChem BioAssay (Tox21).
